Common to all, as to experiment: PBM binding z-score (relative to random genomic background probes); higher = stronger binding; sequences stand for … in GC…GCGATTGACAGCGTAGAATGAAGG
For assay [1], the system named is FXR:RXRa (NR concentration 270 nM, RXRa partner concentration 90 nM). A digest of the protocol:
(§1)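 Custom Agilent 4×180K protein-binding microarrays carried double-stranded probes, each with a 34-nt variable region. These regions held direct-repeat seeds, single-nucleotide variants, half-site ablations and random human genomic background sequences. Ligand-free nuclear receptor dimers were incubated on the arrays for 1 h, antibodies against each partner (one per run) detected binding, and scanned fluorescence was regression-normalized. Binding z-scores take the random background probes as reference.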

Assay [2] has as its system LXRa:RXRa (NR concentration 270 nM, RXRa partner concentration 90 nM). A digest of the protocol: as §1
For assay [3], the system named is LXRa homodimer (NR concentration 270 nM). In outline:
as §1

Assay [4] deals with LXRb:RXRa (NR concentration 270 nM, RXRa partner concentration 90 nM). A digest of the protocol: as §1
For assay [5], the system named is LXRb homodimer (NR concentration 270 nM). A digest of the protocol:
as §1

For assay [6], the system named is PPARa:RXRa (NR concentration 270 nM, RXRa partner concentration 90 nM). A digest of the protocol:
as §1

Assay [7] has as its system PPARg:RXRa (NR concentration 180 nM, RXRa partner concentration 90 nM). A digest of the protocol: as §1
Assay [8] concerns PPARg:RXRa 270nM:90nM, anti-RXR (NR concentration 270 nM, RXRa partner concentration 90 nM). A digest of the protocol:
as §1

Assay [9] concerns PPARg:RXRa 30nM:10nM, anti-RXR (NR concentration 30 nM, RXRa partner concentration 10 nM). In outline:
as §1

Assay [10] has as its system PPARg:RXRa 90nM:30nM, anti-RXR (NR concentration 90 nM, RXRa partner concentration 30 nM). In outline:
as §1

Assay [11] deals with PPARg:RXRa DBDmut IVT, anti-RXR (DBD mutation: RXRa K156A/R161A, NR concentration 270 nM, RXRa partner concentration 90 nM). In outline: as §1
The test system of assay [12] is PPARg:RXRa IVT, anti-PPARg (NR concentration 270 nM, RXRa partner concentration 90 nM). A digest of the protocol: as §1
For assay [13], the system named is PPARg DBDmut:RXRa IVT, anti-PPARg (DBD mutation: PPARg1 K132A/R137A, NR concentration 270 nM, RXRa partner concentration 90 nM). In outline: as §1
Assay [14] relates to PPARg DBDmut IVT, anti-PPARg (DBD mutation: PPARg1 K132A/R137A, NR concentration 270 nM). A digest of the protocol: as §1
For assay [15], the system named is PPARg homodimer (NR concentration 180 nM). A digest of the protocol: as §1
Assay [16] relates to PXR:RXRa (NR concentration 270 nM, RXRa partner concentration 90 nM). A digest of the protocol: as §1
The subject of assay [17] is PXR homodimer (NR concentration 270 nM). A digest of the protocol:
as §1

Assay [18] relates to RARa:RXR (NR concentration 270 nM, RXRa partner concentration 90 nM). In outline:
as §1

For assay [19], the system named is RARa homodimer (NR concentration 270 nM). In outline:
as §1

Assay [20] deals with RARb:RXRa (NR concentration 270 nM, RXRa partner concentration 90 nM). A digest of the protocol:
as §1

Take TCGAGTAGGTTACCAATGGGGCATTCGGCTTTCT: the PBM binding z-score is -0.107 in assay [1]; 1.22 in [2]; -0.464 in [3]; 0.357 in [4]; -0.96 in assay [5]; 0.808 in assay [6]. The PBM binding z-score in assay [7] came to 0.00688; in assay [8] it was 0.931; in assay [9] it was 0.855; in assay [10], 0.717; in [11], 3.25; in assay [12], 2.7. Further, the PBM binding z-score is -1.22 in assay [13]; -1.07 in assay [14]; 0.209 in [15]; -0.187 in assay [16]; -0.566 in assay [17]; 0.111 in assay [18]. Moreover, the PBM binding z-score in assay [19] is -1.05; in [20], 0.768.
CCTACTGGACCATCAGGTCATTGATATCAACGTT: the PBM binding z-score in [1] is 1.87; in assay [2], 1.86; in assay [3], 2.81; in [4] it was 2.53; in assay [5], 1.02; in [6] it was 2.43. Also, the PBM binding z-score in assay [7] was 1.14; in assay [8], 1.97; in [9], 0.798; in assay [10] it was 1.68; in assay [11], 2.13; in assay [12], 2.58. Further, the PBM binding z-score in [13] stood at 0.468; in assay [14], 0.568; in assay [15] it was 2.23; in assay [16] it was 2.09; in assay [17], 1.45; in assay [18], 2.25. Further, the PBM binding z-score came to 1.47 in assay [19] and 1.97 in [20].
With CGTCCAAGGTCTGAGAGGTCAGTGAATGCCGAGT, the PBM binding z-score in assay [1] is 1.6; in assay [2], 1.76; in [3], 0.726; in assay [4], 1.58; in [5], -0.51; in assay [6] it was 2.29. The PBM binding z-score was -0.0569 in assay [7]; 0.729 in assay [8]; -0.614 in assay [9]; -0.154 in assay [10]; 0.28 in assay [11]; 0.77 in assay [12]. The PBM binding z-score in assay [13] was -0.424; in assay [14], -1.57; in [15] it was 1.81; in [16], 2.94; in assay [17] it was 1.65; in assay [18] it was 2.79. The PBM binding z-score in assay [19] came to 0.0831; in assay [20], 3.24.
For the sequence TCTATTAGTTGATGAGGGCAACCGAAACAGCGGA, the PBM binding z-score in assay [1] came out at 0.667; in assay [2] it was 0.683; in assay [3], 0.18; in assay [4], 0.607; in [5], 0.412; in assay [6], 1.07. For the same sequence, the PBM binding z-score in assay [7] turned out to be 0.347; in assay [8], 2; in assay [9], 3.62; in assay [10] it was 2.83; in assay [11], 2.06; in assay [12], 0.967. For the same sequence, the PBM binding z-score was found to be 0.312 in assay [13]; 0.843 in assay [14]; 1 in assay [15]; 0.877 in assay [16]; 0.351 in assay [17]; 0.981 in assay [18]. For the same sequence, the PBM binding z-score in assay [19] amounted to 0.755; in assay [20] it was 1.41.

Source of the values: the supplement of paper PMC6555819.
